Data reported in article PMC7819943, “Rice protein-binding microarrays: a tool to detect cis-acting elements near promoter regions in rice”.
In all, about 68,000 sequences were measured (“fluorescence intensity (a.u.)”: median about 9,100, highest 2% from about 16,000 on). This excerpt belongs to a sample that is enriched for the highest values.

These sequences were tested against OsWRKY34 (Oryza sativa, UniProt Q0JBA9 1-250) (assay: protein-binding microarray (RPBM); PBS, 2% BSA, 51.3 ng/ul salmon testes DNA, 50 uM zinc acetate, 200 nM TF, 25 C, 1 h; high values mean tight binding). Details: protein: recombinant; tags: N-terminal polyhistidine and DsRed monomer fusion (pET32a); label: CyDye5-dUTP incorporated in the synthesized complementary strand; 3' TTTTT single-stranded linker to array surface; dsDNA, one strand shown.
Procedure, shortened: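 Transcription factors were made in E. coli BL21-CodonPlus as N-terminal fusions to a polyhistidine tag and DsRed, then purified on Ni–NTA. After primer extension with Cy5-dUTP and blocking with 2% BSA, a custom Agilent array was exposed for 1 h at 25 °C to 200 nM protein in PBS, 2% BSA, salmon testes DNA and 50 µM zinc acetate. Washed arrays were scanned on an Axon 4000B, and the binding signal is per-feature fluorescence intensity in arbitrary units.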

Sequence of OsWRKY34 (Q0JBA9 entry or part of it): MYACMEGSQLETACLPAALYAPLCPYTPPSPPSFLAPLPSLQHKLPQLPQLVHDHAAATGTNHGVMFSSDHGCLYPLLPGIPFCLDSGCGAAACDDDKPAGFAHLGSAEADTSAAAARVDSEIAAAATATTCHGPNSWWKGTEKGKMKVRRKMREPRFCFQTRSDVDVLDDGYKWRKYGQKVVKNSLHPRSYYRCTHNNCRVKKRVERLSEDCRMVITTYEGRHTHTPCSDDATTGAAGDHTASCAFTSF

Sequence | binding signal
CTTCTCAAGTTCCAACCTTTGCGCTTTCTTATTATCAAAGCGGAGTCACCTAGTGCAG | 8550 fluorescence intensity (a.u.)
CAAAATGTTTGACATCGTTGACTTTTTAGCACATGTTTGACGGAGTCACCTAGTGCAG | 15300 fluorescence intensity (a.u.)
TGTTGACTTTTTAAAACATGTTTGACCGTTCATATTATTCCGGAGTCACCTAGTGCAG | 15700 fluorescence intensity (a.u.)
ATATCGAAATTGATGCTTGACCAGTCAACACTACTTAATCCGGAGTCACCTAGTGCAG | 9070 fluorescence intensity (a.u.)
ATCCCCACCGTTGACCGAAGTTGACCTCCAAGAATCCTGACGGAGTCACCTAGTGCAG | 13800 fluorescence intensity (a.u.)
CGAGCTGCTGATGGCCCCTATGCCACATCTACTATGCATGCGGAGTCACCTAGTGCAG | 17100 fluorescence intensity (a.u.)
GTGAGGGTGTGGTTACAGTGGGTTGGTTTTTTTTCTCCCCCGGAGTCACCTAGTGCAG | 11800 fluorescence intensity (a.u.)
CTGTCTTCACCGTGCCGCTCCTTTCCTTCCATTTCATCTCCGGAGTCACCTAGTGCAG | 8440 fluorescence intensity (a.u.)
TTGCTCTCACATTTCGTGCACTACATCTTCTCGGTGGTCCCGGAGTCACCTAGTGCAG | 8380 fluorescence intensity (a.u.)
TATTGGGTGCTTTTGTCCTCAGGTGTGGTATATAGGTACCCGGAGTCACCTAGTGCAG | 8060 fluorescence intensity (a.u.)
CCTATGAAGAAACTTACGCTGACGGCTGACCTAAACGTGCCGGAGTCACCTAGTGCAG | 11000 fluorescence intensity (a.u.)
GTTACCCCGATTAGTTAGTTTATGTTGTACATGCTGTTGACGGAGTCACCTAGTGCAG | 11000 fluorescence intensity (a.u.)
AGGCGAGCGAGACGGCGGCGGGCGGGCGGGGCGGGCGACGCGGAGTCACCTAGTGCAG | 14800 fluorescence intensity (a.u.)
TGGAGGTGGGGAGGATGCGGGAGAGGGAGGTGATGATGGGCGGAGTCACCTAGTGCAG | 8790 fluorescence intensity (a.u.)
GTTGGGGAGAAGGGGTGGTAAAATTTCTGGTATTATGGTTCGGAGTCACCTAGTGCAG | 11700 fluorescence intensity (a.u.)
ATCTCTTTTGCATTTGTTCGTCCCTTTCGTTTTCAACTTGCGGAGTCACCTAGTGCAG | 9290 fluorescence intensity (a.u.)
GGGTATTGTAGTAACTTCCTGTGCACCATCGGGGTTAAGACGGAGTCACCTAGTGCAG | 10500 fluorescence intensity (a.u.)
TGACTTTTTAGCATATGTTTGACCGTTCGTCTTATTCAAACGGAGTCACCTAGTGCAG | 13600 fluorescence intensity (a.u.)
AACGTACCACTCCCGTGGGCCGGACCAACACTCCTTCCCACGGAGTCACCTAGTGCAG | 9510 fluorescence intensity (a.u.)
TCTCAATTGCACCTCATTTAATCCTCATTTTTCATCTTTTCGGAGTCACCTAGTGCAG | 11800 fluorescence intensity (a.u.)
ATTCTCTCTTCTGTGTTTCCTTTTTGAGATACTTCATTTTCGGAGTCACCTAGTGCAG | 9340 fluorescence intensity (a.u.)
TTGTGTAGGTTTTGTTTCTTTCTTCTTTTTTCGAAAAGAGCGGAGTCACCTAGTGCAG | 8940 fluorescence intensity (a.u.)
TGGGGATGGGGAATTGACCTGGGTAGGGGTGGTAATTGGGCGGAGTCACCTAGTGCAG | 16000 fluorescence intensity (a.u.)

Sequence | binding signal
TTCGGGTTCAATTTCAGGTTCAGTCGCTTGCTTGGTGCTTCGGAGTCACCTAGTGCAG | 8960 fluorescence intensity (a.u.)
AGGATTCAATTTGGACTTTGGTGGAGGGGAGGGGCTGCTGCGGAGTCACCTAGTGCAG | 22100 fluorescence intensity (a.u.)
TGTCGGTGTCGGTGGGCGGGGATTCGCGGTAGTGGTGGAACGGAGTCACCTAGTGCAG | 19700 fluorescence intensity (a.u.)
ATTATCCTCTTGTTTTTCAACTGGAATGAACCACCAACAACGGAGTCACCTAGTGCAG | 9790 fluorescence intensity (a.u.)
GACACGGAAAATCATGGTTTGACTTTTTTTTTTGGGACGGCGGAGTCACCTAGTGCAG | 19400 fluorescence intensity (a.u.)
TTTTTTCTTTTTTTTTTTGTTTTTTCTCGCCTTTTTTTCCCGGAGTCACCTAGTGCAG | 11900 fluorescence intensity (a.u.)
AGGTGGTGTTTGGTTGGAGGGGCTAAAGTGGGGCTAAACTCGGAGTCACCTAGTGCAG | 20000 fluorescence intensity (a.u.)
ACACCGTTGACTTTTTAGTACGTATTTGACCATTCGTCTTCGGAGTCACCTAGTGCAG | 36700 fluorescence intensity (a.u.)
CACAACTTTTCGTTTTTTATATTTGCACAAATTTTTTAATCGGAGTCACCTAGTGCAG | 8650 fluorescence intensity (a.u.)
TGAGTTTGTTTGCTGGGTTGGTTCGTGCGTTTTCTTGGATCGGAGTCACCTAGTGCAG | 18800 fluorescence intensity (a.u.)
GGCGGAGGGAGGGAGGGGAAGTCGGTGGTGAGGTGGCGTGCGGAGTCACCTAGTGCAG | 12900 fluorescence intensity (a.u.)
TATTTGACGCCGTTGATTTTTTTAAATATGTTTGACCGTTCGGAGTCACCTAGTGCAG | 11000 fluorescence intensity (a.u.)
TTCTGATATCTGGTCATATTTTTTTGAACAGGTAGCTATTCGGAGTCACCTAGTGCAG | 27000 fluorescence intensity (a.u.)
TATAGATTTTCGTCTCCAACGCTTGACCGTCCGTTTTATTCGGAGTCACCTAGTGCAG | 12800 fluorescence intensity (a.u.)
GGACCCACCTGCCGAACCAGCACGCATCGCGTCTCGCACCCGGAGTCACCTAGTGCAG | 8590 fluorescence intensity (a.u.)
ACCATCACTTTTACTCTCTTTCTGCCTTAAAATCTCAATACGGAGTCACCTAGTGCAG | 8590 fluorescence intensity (a.u.)
CGTGTTCTTGCCTGCGTATATACGGTGTACGTACACACGTCGGAGTCACCTAGTGCAG | 8870 fluorescence intensity (a.u.)
GATTTAGAGTTGGAGTCAGTCGGTTTGACCAGCCACATGCCGGAGTCACCTAGTGCAG | 8690 fluorescence intensity (a.u.)
CGACATCTCTGAAACATTTCTCCTCGACCACGGCAACCCACGGAGTCACCTAGTGCAG | 8630 fluorescence intensity (a.u.)
CGGCGTCTCTACCTCTACGAATCAGGTCAGGCTTCGATCCCGGAGTCACCTAGTGCAG | 8380 fluorescence intensity (a.u.)
AGTTCACTTTAGGTCCCTCTATTTGTCGTCCAGTCTGATTCGGAGTCACCTAGTGCAG | 8180 fluorescence intensity (a.u.)
ATTTGATTTATTGTTAAATATACTTTCATGTACACATATACGGAGTCACCTAGTGCAG | 8240 fluorescence intensity (a.u.)
CACTAAGTCCGTTCCCATGCCCATTTCTCCCTGCATATTACGGAGTCACCTAGTGCAG | 9680 fluorescence intensity (a.u.)
